DRD3 antagonist = qHTS of D3 Dopamine Receptor Antagonist: qHTS | D(3) dopamine receptor (Homo sapiens), P35462 | D3R cells, DiscoveRx beta-arrestin luminescence, antagonist mode; active compounds read low | max response, negative = inhibition, % | actives 2.5% (n = 360,000) | AID 652054, 2013; in the data active = max response below about -50%; inconclusive = no clear call, values can overlap the other calls; note: % is set by controls: 0 for no effect and ±100 for the full control effect
Target sequence (P35462 whole entry, looked up): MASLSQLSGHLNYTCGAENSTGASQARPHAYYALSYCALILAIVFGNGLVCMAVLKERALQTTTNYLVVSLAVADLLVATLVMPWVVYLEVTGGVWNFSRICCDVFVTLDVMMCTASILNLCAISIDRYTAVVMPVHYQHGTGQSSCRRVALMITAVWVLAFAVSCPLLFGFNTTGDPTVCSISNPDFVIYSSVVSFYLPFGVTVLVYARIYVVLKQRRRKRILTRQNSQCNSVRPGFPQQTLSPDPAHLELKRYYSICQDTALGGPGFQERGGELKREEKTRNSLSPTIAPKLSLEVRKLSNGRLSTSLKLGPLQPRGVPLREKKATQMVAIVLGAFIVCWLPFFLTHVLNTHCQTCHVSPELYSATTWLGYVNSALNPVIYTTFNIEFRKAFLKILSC
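Cells plated overnight at 1500 cells/well, then exposed to library compounds with dopamine controls for 90 minutes at 37 degrees C. DiscoveRx reagent added for 30–60 minutes at room temperature; luminescence read, quantitative HTS format.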
ATXN viability = Viability Counterscreen for Primary qHTS for Inhibitors of ATXN expression. S2 cells (HEK-293 line with an ATXN2-luciferase reporter) viability, CellTiter-Fluor protease fluorescence, 24 h. Potency, µM (highest dose often 56.7 µM), usual class: cytotoxic. actives 0.49% (n = 400,000); note: potency is the fitted concentration of half-maximal effect; nearly all actives have a fitted effect of over 40% in size
ATXN2 expr inh = Primary qHTS for Inhibitors of ATXN expression; HEK-293 ATXN2-luciferase reporter, luminescence, 24 h; Potency, µM (top dose mostly 57 µM), inactives show at the top dose activity change, negative = inhibition, usual class: inhibitors; actives 0.72% (n = 360,000); AID 1745845, 2022; note: potency is the fitted concentration of half-maximal effect; % is set by controls: 0 for no effect and ±100 for the full control effect; nearly all actives have a fitted effect of over 55% in size
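qHTS (up to 57 uM final) was run with 24 h compound exposure of reporter cells at 37 °C. Each well was multiplexed: SteadyGlo luminescence measured ATXN2-luciferase expression after a fluorogenic Gly-Phe-AFC viability readout (25 uM final).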
HepG2 tox = qHTS for Inhibitors of TGF-b: Cytotox Counterscreen; HepG2 CAGA-GFP viability, ATP luminescence, 18 h; AID 588856, 2011; Potency, µM (top dose mostly 46.1 µM), for inactives: top-dose activity change, negative = cytotoxicity, actives largely listed as cytotoxic; actives 0.76% (n = 410,000); note: potency is the fitted concentration of half-maximal effect
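HepG2 CAGA-GFP cells (1000/well, DMEM with 1% FBS) received compound, then TGF-beta at 500 pg/mL final, and were incubated 18 hours at 37 degrees C. Viability was read by CellTiter-Glo luminescence. Media-only wells were set as complete cell-killing and DMSO as no toxicity.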
D3 ag = qHTS of D3 Dopamine Receptor Agonist: qHTS | D(3) dopamine receptor (Homo sapiens), P35462 | D3R DiscoveRx beta-arrestin cells, luminescence, 90 min | max activation, % | actives 0.58% (n = 410,000) | AID 652048, 2013; in the data active = max activation above about 30%; note: 0% is about no effect
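Agonist-mode cell screen: cells plated at 1500/well and incubated overnight at 37 °C, then exposed to library compounds for 90 min at 37 °C. Detection reagent was added for 30–60 min at room temperature, and luminescence was read.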
TGFb SMAD3 inh = qHTS for Inhibitors of TGF-b; HepG2 CAGA-GFP TGF-b/SMAD3 reporter, GFP fluorescence, 18 h; TGF-beta stimulated, 500 pg/mL final; Potency, µM (top dose mostly 46.1 µM), inactives show at the highest dose activity, negative = inhibition, hits mostly inhibitors; actives 1.2% (n = 410,000); note: potency is the fitted concentration of half-maximal effect; % is set by controls: 0 for no effect and ±100 for the full control effect; nearly all actives have a fitted effect of over 65% in size
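HEPG2 CAGA-GFP, 1000 cells/well; 2 h settle, 37 C; cpd via pin tool; TGF-b 500 pg/mL final; 18 h, 37 C; GFP imaging ex488/em500-530; %Activity normalised to -TGF-b and +DMSO controls; CRC fit, curve class.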
An asterisk follows results filed as active; i = inactive; ? = inconclusive; nt = no result given; ! = not confirmed by another sample; [ ] = another dose, or the depositor's remark. Hits are enriched below; roughly 4.7% of the tested compounds scored in any of these assays. Unless noted, calls come from the whole dose curve; as a rule, active = well fitted curve in the direction sought with a large enough effect; inconclusive = small, poorly fitted or top-dose-only effect, or another doubt; inactive = no such curve, though single readings can be large; an effect the other way counts as inactive or inconclusive.

SMILES | DRD3 antagonist | ATXN viability | ATXN2 expr inh | HepG2 tox | D3 ag | TGFb SMAD3 inh
Cc1ccc([N+](=O)[O-])cc1NC(=O)CN1CCCCC1 | -78* | i | 16% | 1% | -3 | -5%
CC(=O)Nc1ccc(NC(=O)CN2CCN(c3cccc(C(F)(F)F)c3)CC2)cc1 | -80* | i | 5% | -15% | -17 | -14%
O=[N+]([O-])c1ccc(N/N=C/C=C/c2ccco2)cc1 | -57* | i | nt | -29% | -20 | -10%
O=S(=O)(CCNCCc1ccccc1)NCc1ccccc1 | ? | i | 11% | -9% | -26 | -21%
Cc1cc(NC(=O)CCS(=O)(=O)c2ccc3c(c2)NC(=O)C(C)S3)ccc1Br (centres undefined) | 25 | i | nt | -66% | 9 | 11µM*
S=C1NC2=C(CCC/C2=C\c2ccccc2)C(c2ccccc2)N1 (centres undefined) | -7 | i | -3% | -32% | -2 | ?
Cc1cc(Br)cn2c(Cc3ccccc3)c(-c3cccc(Br)c3)nc12 | -51* | i | 11% | -24% | -12 | -10%
O=[N+]([O-])c1ccc2nc(NN=Cc3ccc(O)cc3)sc2c1 | -52* | i | -17% | -13% | -4 | -17%
Oc1ccc(CN2CCCc3ccccc32)c2cccnc12 | -22 | ? | -15% | -27% | 8 | ?
NC(c1ccccc1)c1csc(NC(=O)Nc2ccc(OC(F)(F)F)cc2)n1 (centres undefined) | 8 | nt | -15% | -112% | 10 | ?
CCCC(=O)Nc1ccc(O)c(C(C)=O)c1 | nt | i | 8% | nt | nt | nt
CCOC(=O)c1ccc(NC(=O)CSc2nnc(-c3ccncc3)n2-c2ccccc2)cc1 | nt | i | 8% | -1% | 0 | 2%
COc1cccc(/C=N/NC(=O)C(=O)N2CCCC2)c1OC | 1 | i | 1% | -13% | 2 | -2%
C[n+]1ccc(C(c2c[nH]c3ccccc23)c2cc[n+](C)c3ccccc23)c2ccccc21 | nt | nt | nt | -77% | nt | ?
COC(=O)c1ccc(NC(=O)c2nc(S(=O)(=O)Cc3ccccc3F)ncc2Cl)cc1 | nt | nt | nt | 13µM* | nt | 6.3µM*
OCCN1CCN(c2cc(-c3ccccc3)c3ccccc3n2)CC1 | -81* | i | -2% | -9% | -11 | 5%
O=C(CCN1CCN(c2ccccc2F)CC1)Nc1ccccc1F | -25 | i | 18% | -24% | 32* | -9%
Cc1ccc2cccc(N=Cc3c(C)[nH]n(-c4ccccc4)c3=O)c2n1 | -99* | i | 28µM* | -55% | -28 | ?
COc1cc(OC)cc(C(=O)N2CCC(N3CCN(c4ccccc4)CC3)CC2)c1 | -63* | i | -8% | -3% | 8 | -16%
CN1CCN(Cc2cccc(Oc3ccc(Cl)cc3)c2)CC1 | -52* | i | 5% | -31% | -35 | -7%
CCCS(=O)(=O)NCc1c(C)ncc2c1CCN(C(=O)c1cccc(Cl)c1F)C2 | nt | i | nt | nt | nt | nt
O=[N+]([O-])c1ccc(C(O)C23CN4CN(CN(C4)C2)C3)cc1 (centres undefined) | -69* | i | -11% | -4% | 5 | -12%
CN(CCOc1ccccc1)CCOc1ccccc1 | -87* | i | -2% | -10% | -14 | -1%
CCOc1ccc(S(=O)(=O)N2CCN(c3ccc(Cl)c(Cl)c3)CC2)c2ccccc12 | nt | i | -5% | -8% | -9 | 8%
CC(C)=CCc1c(O)cc(O)c2c(=O)c3c(CC=C(C)C)c(O)ccc3oc12 | 2 | 25µM* | ? | 16µM* | 0 | 4µM*
SMILES | DRD3 antagonist | ATXN viability | ATXN2 expr inh | HepG2 tox | D3 ag | TGFb SMAD3 inh
Cc1ccc(CSC(Nc2ccc(F)cc2)=C(C#N)C#N)cc1 | ? | i | -29% | -16% | -1 | 7.1µM*
CCN1CCN(c2ccc(Cl)cc2NC(=O)c2ccc(-n3nc(C)cc3C)cc2)CC1 | -8 | i | ? | 22µM* | -13 | -6%
Cc1ccc(NC(=O)c2ccccc2)s1 | 9 | i | 22% | -52% | 0 | -19%
CCS(=O)(=O)Nc1ccc2[nH]c(O)c(C(=Nc3ccc(CN4CCCCC4)cc3)c3ccccc3)c2c1 | nt | nt | 7.7µM* | nt | nt | nt
COc1ccc(F)cc1C(=O)C1CCCN(Cc2cccn2-c2ccccn2)C1 (centres undefined) | ? | i | ? | -25% | -26 | 8%
COc1ccccc1/C=C/c1ccc2cccc(O)c2n1 | -12 | i | -4% | -21% | -17 | 0%
CC(=O)n1nnc2ccccc21 | nt | nt | nt | 4% | nt | -15%
CCOc1ccc(-c2ccc(/C=C3/C(=N)N4C=CSC4=NC3=O)o2)c([N+](=O)[O-])c1 | -20 | nt | 25µM* | 36% | 3 | -4%
O=C(CCS(=O)(=O)c1ccc(Br)s1)Nc1cc(C(F)(F)F)cc(C(F)(F)F)c1 | nt | ? | ? | 16µM* | 2 | ?
Nc1nc2ccc([N+](=O)[O-])cc2s1 | nt | ? | -10%[116 µM] | nt | -11 | nt
c1ccc2c(c1)OCC(CNCC1COc3ccccc3O1)O2 (centres undefined) | -81* | i | 14% | -12% | -7 | 5%
CCOC(=O)Cn1c(COc2ccccc2OC)[n+](C)c2ccccc21 | -7 | i | nt | 2% | -6 | 4%
CCC1=NN(C(=O)c2ccccc2Br)C(O)(c2ccc(Br)cc2)C1 (centres undefined) | 5 | i | nt | 3% | 1 | -9%
CC(C)(CNC(=O)c1cnn(-c2ncc3c(n2)-c2ccccc2CC3)c1C1CC1)N1CCOCC1 | nt | i | nt | nt | nt | nt
CN1CCN(c2cc3c(c4c2[nH]c2ccccc24)C(=O)CC(C)(C)C3)CC1 | -7 | ? | ? | 11µM* | 0 | ?
CCc1sc(-c2cc3cccc(OC)c3oc2=O)nc1-c1cc(C)ccc1C | nt | nt | nt | -10% | nt | 12%
COc1ccc(NC(=O)Nc2ccc(Br)cn2)cc1OC | 107 | i | 15% | -5% | -2 | 20%
CCN(CC)CCCNC(=O)c1cc2c(Cl)nc3ccccc3c2s1 | -54* | i | -25% | -99% | -28 | ?
CCc1ccc(OC2(C)CCN(Cc3ccc(SC)cc3)C2)cc1 (centres undefined) | -60* | i | -10% | -32% | -24 | -19%
COc1ccc(CCN(C)C2CCCN(C(=O)CCSC)C2)cc1OC (centres undefined) | -14 | i | -23% | 2% | -25 | 26%
C=C1C=C(C(F)F)n2ncc(C(=O)NCc3ccccc3OC)c2N1 | nt | nt | nt | -1% | nt | 0%

Screening results from PubChem BioAssay.
